Compound activity as filed in PubChem.
In the library only some 3.9% were active in any assay of this set; here they are far more common.
S2 tox = viability counter-screen for ATXN expression inhibitors; S2 cells (HEK-293 line with an ATXN2-luciferase reporter) viability, CellTiter-Fluor protease fluorescence, 24 h; hit rate 0.49% among 400,000; Potency, µM (series often up to 56.7 µM), actives largely listed as cytotoxic; note: nearly all actives have a fitted effect of over 40% in size
TGFb inhibitor = blocks TGF-b signaling; HepG2 CAGA-GFP TGF-b/SMAD3 reporter, GFP fluorescence, 18 h; TGF-beta stimulated, 500 pg/mL final; hit rate 1.2% among 410,000; Potency, µM (titrated, usually from 46.1 µM), inactives show at the highest dose activity, negative = inhibition, actives largely listed as inhibitors; note: % is set by controls: 0 for no effect and ±100 for the full control effect; nearly all actives have a fitted effect of over 65% in size
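HEPG2 CAGA-GFP reporter cells (1000/well, DMEM with 1% FBS) received compounds, then recombinant TGF-beta at 500 pg/mL final for 18 hours at 37 degrees C. Per-cell GFP summed per well was normalised to unstimulated and stimulated DMSO controls before curve fitting.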
HT1080 IDH1KD tx = kills HT-1080 cells with IDH1 knockdown | HT-1080 IDH1 knockdown viability, ATP luminescence, 48 h | Potency, µM (highest dose often 46.1 µM), inactives show at the highest dose activity, negative = toxicity, most hits filed as cytotoxic | hit rate 2% among 360,000 | AID 686971;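 note: 0% = DMSO wells and -100% = cell-free medium wells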
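HT-1080-IDH1KD cells (IDH1 knocked down), 750/well in RPMI with 5% FBS, treated with compound 48 h at 37 degrees C. Viability by CellTiter-Glo luminescence, normalised to DMSO and no-cell wells; concentration-response curves classed.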
HepG2 tox = counter-screen for TGF-b inhibitors: cytotoxicity in HepG2 cells; HepG2 CAGA-GFP viability, ATP luminescence, 18 h; Potency, µM (highest dose often 46.1 µM), for inactives: at the top dose activity change, negative = cytotoxicity, hits mostly cytotoxic; hit rate 0.76% among 410,000
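CellTiter-Glo luminescence gave cytotoxicity after 18 hours at 37 degrees C. The cells were HepG2 CAGA-GFP in 1% FBS DMEM, stimulated with 500 pg/mL TGF-beta after compound addition. %Activity was normalised to no-cell wells (complete cell-killing) and DMSO (no toxicity), and curves were fitted and classified.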
HT1080NT lethal = kills 2HG-producing HT-1080-NT fibrosarcoma cells; hit rate 1.6% among 360,000; HT-1080-NT fibrosarcoma viability, CellTiter-Glo ATP luminescence, 48 h; AID 686970; Potency, µM (titrated, usually from 46.1 µM), for inactives: at the top dose activity, negative = less viability, actives largely listed as cytotoxic;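 note: NT is the 2HG producing partner of a matched IDH1 knockdown line; 0% = DMSO-treated cells and -100% = media-only wells without cells; nearly all actives have a fitted effect of over 55% in size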
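Toxicity toward the 2HG-producing NT line was scored as %Activity, normalised to DMSO and no-cell wells, from CellTiter-Glo luminescence after 48 hours' treatment.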
ATXN2 expr inh = reduces ATXN2 reporter expression in HEK-293 cells | HEK-293 ATXN2-luciferase reporter, luminescence, 24 h | Potency, µM (top dose mostly 57 µM), without a hit: at the highest dose activity change, negative = inhibition, usual class: inhibitors | hit rate 0.72% among 360,000; note: % is set by controls: 0 for no effect and ±100 for the full control effect; nearly all actives have a fitted effect of over 55% in size
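qHTS (up to 57 uM final) was run with 24 h compound exposure of reporter cells at 37 °C. Each well was multiplexed: SteadyGlo luminescence measured ATXN2-luciferase expression after a fluorogenic Gly-Phe-AFC viability readout (25 uM final).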
* = called active by the depositor. Calls come from the whole dose curve; as a rule, active = well fitted curve in the direction sought with a large enough effect; inconclusive = small, poorly fitted or top-dose-only effect, or another doubt; inactive = no such curve, though single readings can be large; an effect the other way counts as inactive or inconclusive. Potency is the fitted concentration of half-maximal effect.

`COc1ccc(/C=N/Nc2nncn2N)cc1Br` gave S2 tox inactive, TGFb inhibitor inconclusive, HT1080 IDH1KD tx inconclusive, HepG2 tox -105%, HT1080NT lethal 16µM* and ATXN2 expr inh -19%.
O=S(=O)(c1ccc2c(c1)CCCC2)N1CCN(c2nc(-c3ccccc3)nc3ccccc23)CC1 was read as TGFb inhibitor 5% and HepG2 tox 4%.
`COc1cccc(C(=O)N(Cc2cc3cc4c(cc3nc2N(C)C)OCO4)CC2CCCO2)c1` (configuration not stated) gave S2 tox inactive.
For CC(C)NC(=O)c1cn([C@H]2CC[C@@H](NC(=O)/C=C/c3cccs3)CC2)nn1 the results were S2 tox inactive.
For Cc1ccccc1CN1C(=O)C(O)(CC(=O)c2ccccc2)c2cc(Cl)ccc21 (configuration not stated) the results were TGFb inhibitor inconclusive and HepG2 tox 20µM*.
`Nc1nonc1-n1nnc(C(=O)N/N=C/c2cc(Br)ccc2O)c1CNc1ccccc1` gave S2 tox inconclusive, TGFb inhibitor -9%, HT1080 IDH1KD tx 23µM*, HepG2 tox -7%, HT1080NT lethal inconclusive and ATXN2 expr inh 0%.
Screening COc1ccc2c(c1)C(c1ccccc1)NC(=O)C2 (configuration not stated) returned S2 tox inactive, TGFb inhibitor -15%, HT1080 IDH1KD tx 0%, HepG2 tox 11µM*, HT1080NT lethal -1% and ATXN2 expr inh 0%.
For C=CC[C@@H](CC(=O)N(CCO)Cc1ccccc1)C(=O)N[C@H](COC(=O)[C@@H](CC=C)CC(=O)OC(C)(C)C)c1ccccc1 the results were TGFb inhibitor inconclusive, HT1080 IDH1KD tx -5%, HepG2 tox -29%, HT1080NT lethal inconclusive and ATXN2 expr inh inconclusive.
For CN(C)CCCNc1cc(C(C)(C)C)nc2c(-c3ccccc3)cnn12 the results were S2 tox inactive, TGFb inhibitor inconclusive, HT1080 IDH1KD tx inconclusive, HepG2 tox -83%, HT1080NT lethal 21µM* and ATXN2 expr inh 8%.
Screening COCC(C)NC(=O)CCS(=O)(=O)c1nc(-c2ccc(OC)cc2)cc(C(F)(F)F)n1 (configuration not stated) returned S2 tox inconclusive, TGFb inhibitor 11µM*, HT1080 IDH1KD tx 23µM*, HepG2 tox -110%, HT1080NT lethal inconclusive and ATXN2 expr inh inconclusive.
Cc1ccc(C(=O)COC(=O)COc2ccccc2[N+](=O)[O-])s1 was read as S2 tox inactive, TGFb inhibitor 2%, HT1080 IDH1KD tx 11%, HepG2 tox 12%, HT1080NT lethal 18% and ATXN2 expr inh -6%.
`CC1(C(=O)Nc2cccc3cccnc23)CCN1Cc1cccc2c1OCO2` (configuration not stated) gave S2 tox 14µM*, TGFb inhibitor inconclusive, HT1080 IDH1KD tx inconclusive, HepG2 tox -49%, HT1080NT lethal 6.5µM* and ATXN2 expr inh 6.3µM*.
Screening CCOC(=O)C1(CCOc2ccccc2)CCN(Cc2ccc3c(c2)OCCO3)CC1 returned S2 tox inactive, TGFb inhibitor -10%, HT1080 IDH1KD tx inconclusive, HepG2 tox -18%, HT1080NT lethal 18µM* and ATXN2 expr inh 0%.
For COc1ccc(C(=O)Nc2ccc3ccccc3c2)cc1OC the results were S2 tox inactive, TGFb inhibitor 15%, HT1080 IDH1KD tx 14%, HepG2 tox -1%, HT1080NT lethal 0% and ATXN2 expr inh 49%.
CO[C@H]1/C=C\O[C@@]2(C)Oc3c(C)c(O)c4c(O)c(c(C=NN5CCN(C6CCCC6)CC5)c(O)c4c3C2=O)NC(=O)C(C)=CC=C[C@H](C)[C@H](O)[C@@H](C)[C@@H](O)[C@@H](C)[C@H](OC(C)=O)[C@H]1C was read as TGFb inhibitor 11µM*, HepG2 tox -41% and ATXN2 expr inh 5.4µM*.
`COc1ccc(NC(=O)Cn2ccn(Cc3ccccc3)c(=O)c2=O)cc1Cl` gave TGFb inhibitor -1% and HepG2 tox -9%.
Screening CCN(CC)CCN(C)c1ccc(/C=C/c2ccnc3ccccc23)cc1 returned TGFb inhibitor inconclusive and HepG2 tox -55%.
Screening CCS(=O)(=O)N1CCc2cc(C(=O)Nc3ccc(OC)c(Cl)c3)ccc21 returned S2 tox inconclusive, TGFb inhibitor -26%, HepG2 tox -27% and ATXN2 expr inh 0%.
For O=C(Nc1ccc2c(c1)OCO2)c1cc(C2CC2)on1 the results were S2 tox inconclusive, TGFb inhibitor -1%, HT1080 IDH1KD tx 8.2µM*, HepG2 tox -13%, HT1080NT lethal inconclusive and ATXN2 expr inh 4%.
For CCN(CC)C(=O)Oc1ccc(Cl)c2cccnc12 the results were S2 tox inactive, TGFb inhibitor -16%, HT1080 IDH1KD tx 0%, HepG2 tox -8%, HT1080NT lethal 1% and ATXN2 expr inh 4%.
`COc1ccc(N2CC3=C(C2=O)C(c2ccc(O)c(OC)c2)NC(=O)N3C)cc1` (configuration not stated) gave S2 tox inactive, TGFb inhibitor 0%, HepG2 tox -7% and ATXN2 expr inh -1%.
Screening COc1ccc(N(CC(=O)Nc2cc(Cl)ccc2C)S(=O)(=O)c2c(C)noc2C)cc1 returned S2 tox inactive, TGFb inhibitor 11µM*, HT1080 IDH1KD tx inconclusive, HepG2 tox -30%, HT1080NT lethal 5.8µM* and ATXN2 expr inh -19%.
Screening Fc1c(F)c(F)c(/C=N/NC(=S)Nc2cccnc2)c(F)c1F returned S2 tox inconclusive, TGFb inhibitor -5%, HT1080 IDH1KD tx 16µM*, HepG2 tox -4%, HT1080NT lethal inconclusive and ATXN2 expr inh inconclusive.
For CCOc1cc(CNCCc2ccc(S(N)(=O)=O)cc2)cc(Cl)c1OCc1ccccc1 the results were TGFb inhibitor inconclusive, HT1080 IDH1KD tx 18µM*, HepG2 tox -110%, HT1080NT lethal 14µM* and ATXN2 expr inh 20µM*.
Screening Cc1ccsc1C=Nc1ccc(O)cc1 returned S2 tox inactive, TGFb inhibitor inconclusive, HT1080 IDH1KD tx 23µM*, HepG2 tox -68%, HT1080NT lethal -8% and ATXN2 expr inh -23%.
Cc1ccc2nc(N3CCN(c4cccc(C(F)(F)F)c4)CC3)c3nnnn3c2c1 was read as TGFb inhibitor -1% and HepG2 tox -18%.
`CN(Cc1ccccc1)C(=O)c1nc[nH]c1C(=O)N1CCN(c2ccccc2)CC1` gave S2 tox inactive, TGFb inhibitor 2%, HT1080 IDH1KD tx 6%, HepG2 tox 0%, HT1080NT lethal -1% and ATXN2 expr inh 15%.
